NRP1-CendR mod: modulators of CendR peptide binding to NRP-1, primary screen, biochemical, fluorescence polarization, uHTS | inhibition, % at 25 µM | 0.85% of 360,000 active | Neuropilin-1 (Homo sapiens), O14786 | FAM-RPARPAR peptide binding to NRP-1 | AID 602438, 2012;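 active = inhibition or corrected inhibition above about 18%, plus a signal ratio from 0.5 to 1.5, limit read from the data, passing the limit was not always enough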
ERp5 inh: inhibitors of ERp5-driven insulin aggregation, primary screen, biochemical, turbidity, absorbance 650 nm, single point; Protein disulfide-isomerase A6 (Homo sapiens), Q15084; 0.05% of 350,000 active; inhibition, % at 9.99 µM; AID 651711, 2012; 90 min;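 active = mean replicate inhibition above about 25%, with every replicate also reaching it, limit read from the data, passing the limit was not always enough; inconclusive = only one of those two criteria met; inactive = neither criterion met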
Target sequence (Q15084 whole entry, looked up): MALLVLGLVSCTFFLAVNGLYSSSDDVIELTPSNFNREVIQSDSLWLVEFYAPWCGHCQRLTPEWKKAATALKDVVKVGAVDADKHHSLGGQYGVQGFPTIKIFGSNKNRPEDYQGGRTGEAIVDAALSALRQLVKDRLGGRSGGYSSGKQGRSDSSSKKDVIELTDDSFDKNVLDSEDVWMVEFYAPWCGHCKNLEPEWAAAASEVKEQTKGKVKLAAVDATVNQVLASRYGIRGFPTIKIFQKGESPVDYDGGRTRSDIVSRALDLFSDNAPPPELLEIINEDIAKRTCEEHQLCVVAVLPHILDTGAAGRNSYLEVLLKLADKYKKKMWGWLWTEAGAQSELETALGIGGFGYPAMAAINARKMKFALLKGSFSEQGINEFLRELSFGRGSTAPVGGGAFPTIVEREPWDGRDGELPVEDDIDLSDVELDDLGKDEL
PDI turbidity: inhibitors of human PDI, primary screen, biochemical, turbidity, single point, plate reader; 0.052% of 350,000 active; inhibition, % at 10 µM; AID 588391, 2011; PDI insulin aggregation turbidity, A650, 90 min;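 active = mean inhibition across replicates of 30% or more, whatever share of single replicates reach that level; inconclusive = mean inhibition below 30% while every single replicate reaches 30%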
PglD DTNB: C. jejuni PglD acetyltransferase inhibitors, primary screen, biochemical, DTNB colorimetric, single point; purified PglD enzyme, DTNB colorimetric CoA detection; AID 602405, 2012; UDP-N-acetylbacillosamine N-acetyltransferase PglD (Campylobacter jejuni); 0.098% of 360,000 active; inhibition, % at 12.5 µM; in the data active = inhibition above about 16%, passing the limit was not always enough; inconclusive = no clear call, values can overlap the other calls
ALR inh: inhibitors of human ALR sulfhydryl oxidase, primary screen, biochemical, H2O2 detection, HRP-luminol luminescence, single point; FAD-linked sulfhydryl oxidase ALR (Homo sapiens), P55789; 3.8% of 290,000 active; AID 485317, 2010; inhibition, % (no concentration beside the values); purified ALR, DTT oxidation;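 active = mean replicate inhibition above about 79%, with every replicate also reaching it, limit read from the data; inconclusive = only one of the two criteria met; inactive = mean below limit and not every replicate reaching it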
Target sequence (P55789 whole entry, looked up): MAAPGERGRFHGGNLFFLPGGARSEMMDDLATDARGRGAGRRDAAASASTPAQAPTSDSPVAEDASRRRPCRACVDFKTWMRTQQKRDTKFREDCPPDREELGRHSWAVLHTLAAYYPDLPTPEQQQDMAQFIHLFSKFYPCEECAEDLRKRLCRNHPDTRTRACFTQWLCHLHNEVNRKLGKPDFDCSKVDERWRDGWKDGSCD
ARNT-TACC3 inh: disruptors of ARNT/TACC3 protein interaction, primary screen, biochemical, AlphaScreen, single concentration. AlphaScreen His-ARNT PAS-B/GST-TACC3 binding, luminescence; TACC3 fragment carries E629A point mutation. inhibition, % at 9.99 µM. 0.66% of 390,000 active;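 active = mean inhibition of replicates at least 50% and at least half of replicates each reaching 50%; inconclusive = half or more replicates reach 50% but mean below 50%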;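 also: 0% = complete ARNT plus TACC3 wells and 100% = ARNT alone without TACC3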
Active calls of the source: *; ? = inconclusive; · = not tested or not shown. This excerpt belongs to a sample that is enriched for hits.

SMILES	NRP1-CendR mod	ERp5 inh	PDI turbidity	PglD DTNB	ALR inh	ARNT-TACC3 inh
Cc1cc(C)c(NC(=O)COC(=O)CSc2ccc(Br)cc2C)c(C)c1	-5.5	·	-18.8	-5.9	-2.2	-3.3
CNC[C@@H]1Oc2c(NC(=O)NC(C)C)cccc2C(=O)N([C@@H](C)CO)C[C@@H]1C	·	6.9	·	-0.6	·	9.5
COc1cccc(Nc2nc3cc(OC)ccc3cc2C#N)c1	-5.5	4.7	0.4	·	-0.9	7.3
CCc1ccc(S(=O)(=O)/N=C2\C=CC(=O)c3ccccc32)cc1	·	·	·	·	-19.5	·
COc1nccnc1NS(=O)(=O)c1ccc(NC(=S)NC(=O)c2cccc(F)c2)cc1	-13.6	·	-0.4	·	91.0*	2.6
Cc1ccc(C(=O)CSc2ncnc3ccccc23)o1	-4.5	-3.3	4.2	-10.1	98.7*	·
COc1ccc(S(=O)(=O)N(C)C[C@@H]2OCCCC[C@H](C)Oc3ccc(NC(=O)Nc4ccccc4)cc3C(=O)N([C@H](C)CO)C[C@@H]2C)cc1	·	·	·	-6.6	·	-18.1
COCCNc1nc(-c2ccc(OC)cc2)c(-c2ccc(OC)cc2)s1	18.1	-0.7	-1.8	·	94.2*	30.1
O=C1C(Nc2ccc(O)cc2)=C/C(=N/S(=O)(=O)c2cccs2)c2ccccc21	19.7	0.8	-1.6	·	·	66.6*
CC(C)c1nc2ccc(Br)cn2c1NC1CCCC1	-1.9	-3.3	2.4	·	98.8*	-13.7
COCCN(C(=O)COC(=O)CSc1ccc2ccccc2c1)c1c(N)n(Cc2ccccc2)c(=O)[nH]c1=O	-8.0	-1.4	-8.3	·	98.2*	-2.7
Cc1cc(N(C)C)ccc1N=Nc1ccc(N)cc1	-58.0	3.6	-3.2	-2.4	44.8	7.6
O=[N+]([O-])c1ccc(CNc2ccc(Cl)cc2)s1	-1.8	0.9	-30.2	-6.6	81.2*	10.7
CN(C)c1ccc(NS(=O)(=O)c2cccc(Cl)c2)cc1	10.0	·	-12.8	-7.0	98.7*	24.7
CN(C)CC(=O)N1[C@@H](CO)[C@@H](c2ccccc2)C12CN(C(=O)c1cccc(F)c1)C2	·	1.6	·	·	·	·
C[C@@H]1CN([C@@H](C)CO)C(=O)c2cc(C#Cc3cccnc3)cnc2O[C@@H]1CN(C)Cc1ccccc1	·	2.2	·	-2.5	·	4.7
COc1ccc(C(=O)Nc2ccc3c(c2)nc2n3CCSC2)cc1	-21.0	·	0.1	3.5	99.4*	1.2
COc1ccc(-c2sc(NC(C)=O)nc2-c2ccccc2)cc1	6.8	·	-3.5	·	-8.8	-6.1
O=C1c2cccc([N+](=O)[O-])c2C(=O)N1C1CCCCC1	-1.9	-5.1	2.4	-3.2	97.8*	1.9
COC(=O)c1cn(-c2ccccc2)c(C)c1C(=O)OC	22.3*	·	1.4	-2.5	19.3	1.9
O=C(NC(=S)Nc1ccc(N2CCN(C(=O)c3ccccc3)CC2)cc1)c1cccs1	-10.5	-3.0	-6.7	4.4	3.3	3.5
CC(=O)Nc1ccc(SC[C@H](CC(C)C)N2CCN(CCc3ccccc3)CCC2=O)cc1	-3.8	-0.8	-0.1	4.7	98.8*	-1.8
C[C@@H]1CN([C@@H](C)CO)C(=O)Cc2cc(NC(=O)c3ccncc3)ccc2O[C@H]1CN(C)CC1CC1	·	15.8	·	1.3	·	-2.2
CCC(=O)N1N=C(c2cccs2)CC1c1ccco1 (stereo unspecified)	40.4*	-5.5	-3.0	·	-0.5	21.5
O=C(NC(c1ccccc1)c1ccc2ccccc2n1)C1CCN(Cc2ccc(Oc3ccccc3)cc2)CC1 (stereo unspecified)	20.0*	-0.6	2.5	2.2	·	·
SMILES	NRP1-CendR mod	ERp5 inh	PDI turbidity	PglD DTNB	ALR inh	ARNT-TACC3 inh
COc1cccc(N2CCN(CC(=O)NCc3cccs3)CC2)c1	10.4	·	1.1	-4.7	98.6*	-1.3
Cc1ccccc1S(=O)(=O)N1C[C@H](O)COC[C@H]2O[C@H](CC(=O)O)CC[C@@H]21	·	-4.9	·	2.3	·	-7.8
Cc1ccc(C(=O)N2CCCC(Nc3ccc(C(C)C)cc3)C2)cn1 (stereo unspecified)	6.3	3.8	-8.0	-0.6	64.6	-2.2
c1ccc(N/N=C(\Cc2ncc[nH]2)c2ccccc2)cc1	-7.6	-1.8	4.1	·	98.7*	·
CCC(=O)N(C)C[C@@H]1Oc2cc(-c3ccccc3C)ccc2S(=O)(=O)N([C@H](C)CO)C[C@H]1C	·	3.1	·	-1.0	·	3.8
O=C(C[C@H]1CC[C@H]2[C@@H](COC[C@H](O)CN2C(=O)C2CCCC2)O1)NCc1ccncc1	·	-7.6	·	5.4	·	-0.9
CN(C)C(=O)C[C@@H]1CC[C@@H](NC(=O)NC2CCCCC2)[C@H](CO)O1	·	3.0	·	-0.6	·	-7.2
O=C(CSCc1ccccc1)N1CCN(c2ccc(F)cc2)CC1	-1.7	·	-2.6	1.0	88.5*	4.4
Clc1ccccc1-c1ccc2ncnc(NCc3ccc4c(c3)OCO4)c2c1	22.3*	-6.8	-44.3	-2.4	-1.3	-3.6
COc1ccc(-c2nc(CN3CCC(C(=O)NC4CCCC4)CC3)c(C)o2)cc1OC	4.5	2.6	4.4	-3.5	-6.3	-1.0
COc1cc(/C=N/N2CCOCC2)ccc1OCc1ccccc1	-1.6	2.7	1.8	·	-4.5	5.1
O=C(NCC1CC1)[C@H]1[C@H](CO)[C@H]2Cn3c(ccc(-c4ccccc4)c3=O)[C@H]2N1Cc1cocn1	·	-1.5	·	2.4	·	-4.4
Cc1ccc(/C=N/NC(=O)Cc2cccn2C)cc1	-2.4	3.4	2.9	·	28.2	-4.2
CCN(CC)c1ccc(NC(=O)c2cc(Cl)ccc2OC)cc1	10.5	·	3.9	-3.6	98.5*	20.9
COc1ccc(NC(=O)CC2C(=O)N(c3ccc(Cl)cc3)C(=S)N2CCc2ccccn2)cc1 (stereo unspecified)	6.2	-6.2	2.4	-0.6	98.2*	-12.0
C[C@@H]1CN([C@H](C)CO)S(=O)(=O)c2ccc(-c3ccncc3)cc2O[C@@H]1CN(C)CC1CC1	·	-146.0	·	4.3	·	-2.0
O=C(/C=C/c1ccc2c(c1)OCO2)c1ccc(O)cc1O	-14.6	4.5	72.5*	-0.7	·	-12.2
CC1(C)CCC(=O)N2CC[C@H]3C[C@H](OC(=O)Nc4ccc5c(c4)OCO5)C[C@@H]1[C@H]32	19.9*	-6.3	-6.4	-0.7	1.3	2.0
CC(=O)N1CCN(c2ccc(N)cc2)CC1	20.1	1.8	-3.3	-0.9	98.5*	3.0
COc1ccc(NC(=O)C/C(C)=N/NC(=O)c2cnccn2)cc1	-2.9	-0.8	3.4	·	11.3	-3.8
C[C@@H]1CN([C@H](C)CO)C(=O)c2cc(/C=C/c3ccccc3)cnc2O[C@H]1CN(C)Cc1cncnc1	·	-0.8	·	-2.9	·	-7.4
CCOC1=C/C(=C/c2c(N)n3oc(C)cc3nc2=O)C=CC1=O	·	·	·	·	90.7*	·

Screening results: PubChem BioAssay, several laboratories
